Assay [1] in a line: qHTS assay to identify small molecule agonists of the androgen receptor (AR) signaling pathway in the presence of an antagonist - cell viability counter screen (AID 1259379). Note: nearly all actives have a fitted effect of over 25% in size. Note: potency is the fitted concentration of half-maximal effect. The gist of the method: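 Cytotoxicity counter-screen run in the same wells as the nilutamide-challenged (3.0 µM final) AR agonist assay in MDA-kb2 cells. Compounds tested at 15 concentrations for 16 h, 37 °C without CO2; CellTiter-Fluor fluorescence read.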
Background: In qHTS, concentration-response curves come from the screen itself.

A short description of assay [2]: qHTS assay to identify small molecule agonists of the estrogen receptor beta (ER-beta) signaling pathway - cell viability counter screen (AID 1259380). Note: nearly all actives have a fitted effect of over 30% in size. Note: potency is the fitted concentration of half-maximal effect. The method, boiled down:
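Cell viability counter screen: CellTiter-Glo luminescence (30 min, room temperature) measured in the same wells as the beta-lactamase readout, after 16 hr compound exposure at 37C of ER-beta-bla HEK293T cells in 2% charcoal-stripped FBS medium.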

Assay [3] in a line: qHTS assay to identify small molecule antagonists of the estrogen receptor beta (ER-beta) signaling pathway - cell viability counter screen (AID 1259382).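 Note: HEK293T cells carrying ER-beta-UAS-bla reporter stimulated with estradiol; series mostly up to about 92 µM; nearly all actives have a fitted effect of over 55% in size.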 The method, boiled down:
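Cytotoxicity was measured in the same wells by CellTiter-Glo luminescence after 30 min at room temperature. Cells were ER-beta-bla HEK293T in charcoal-stripped serum, given compound together with 1 nM E2 and incubated 16 h at 37C.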

Assay [4] in a line: qHTS assay to identify small molecule agonists of the estrogen receptor alpha (ER-alpha) signaling pathway in the presence of an antagonist - cell viability counter screen (AID 1259386). Note: series mostly up to about 92 µM; nearly all actives have a fitted effect of over 30% in size. The gist of the method:
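Compounds tested at 15 concentrations for 22 h at 37C alongside 10.0nM (final) ICI-182,780 antagonist, in VM7Luc4E2 cells grown in phenol red-free, charcoal-stripped medium. Viability read by CellTiter-Fluor fluorescence after 1 h reagent incubation.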

For assay [5], the target named is Progesterone receptor (Homo sapiens) (UniProt P06401). As to the kind of experiment: qHTS assay to identify small molecule agonists of the progesterone receptor (PR) signaling pathway (AID 1346784; calls by dose curve; note: nearly all actives have a fitted effect of over 30% in size). The method, boiled down:
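Beta-lactamase reporter read-out: after 16 hr compound treatment at 37C and a further 2 hr at room temperature with LiveBLAzer B/G FRET substrate, fluorescence was measured in PR-UAS-bla HEK 293T cells grown in 2% charcoal-stripped serum.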

The target is the same in assay [6]. Description: qHTS assay to identify small molecule antagonists of the progesterone receptor (PR) signaling pathway (AID 1346795; active = well fitted inhibition curve with a large enough effect in the signal ratio in the repeat runs, not every such curve was filed as active; the % refers to the signal ratio; note: potency is the fitted concentration of half-maximal effect). The gist of the method:
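Read-out is fluorescence from the LiveBLAzer B/G FRET substrate, cleaved by a UAS-controlled beta-lactamase in PR-UAS-bla HEK293T cells after 16 hr exposure to compound plus 1 nM promegestone (final), followed by 2 hr at room temperature.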

Assay [7] is described as follows: qHTS assay to identify small molecule antagonists of the progesterone receptor (PR) signaling pathway - cell viability counter screen (AID 1346798). Note: series mostly up to about 92 µM; nearly all actives have a fitted effect of over 50% in size. The method, boiled down: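 HEK293T PR-UAS-bla, 2% charcoal-stripped FBS; 4 hr pre-plate; cpd + R5020, 16 h 37C; LiveBLAzer read first; then CellTiter-Glo 30 min RT, luminescence.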
Assay [8] can be described thus: qHTS assay to identify small molecule agonists of the progesterone receptor (PR) signaling pathway - cell viability counter screen (AID 1346799; calls by dose curve; note: nearly all actives have a fitted effect of over 45% in size). The gist of the method: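 Luminescence from CellTiter-Glo, added after the beta-lactamase FRET read in the same wells, gave cytotoxicity in PR-UAS-bla HEK293T cells treated with compounds for 16 hr at 37C.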
The nature of assay [9]: qHTS assay to identify small molecule agonists of the TGF-beta/Smad signaling pathway - cell viability counter screen (AID 1346829). Note: top concentration of the series differs between compounds; nearly all actives have a fitted effect of over 45% in size. The method, boiled down: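 CellTiter-Glo luminescence readout; SBE-bla HEK 293T cells, overnight plating, compound 5 hr at 37 C/5% CO2, then bla substrate 2 hr RT, then CellTiter-Glo 30 min RT.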
Assay [10] in a line: qHTS assay to identify small molecule agonists of the TGF-beta/Smad signaling pathway (AID 1346859; active = well fitted activation curve with a large enough effect in the signal ratio in the repeat runs, not every such curve was filed as active; the % refers to the signal ratio; note: series mostly up to about 77 µM). The gist of the method:
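SBE-bla HEK 293T, 4,000 cells/well, plated o/n; cpd in DMSO, 5 hr, 37 C/5% CO2; B/G FRET substrate 2 hr RT; ex 405, em 460/530 nm.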

In assay [11] the target is Thyrotropin-releasing hormone receptor (Homo sapiens) (UniProt P34981). Description: qHTS assay to identify small molecule antagonists of the thyrotropin-releasing hormone receptor (TRHR) signaling pathway (AID 1346877; active = well fitted inhibition curve with a large enough effect in the repeat runs, not every such curve was filed as active; note: series mostly up to about 51 µM). The gist of the method: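 Antagonist mode: after a 5 min room-temperature compound exposure, cells were stimulated with 1 nM (final) TRH. Dye-loaded TRHR-HEK293 cells were used, and calcium-dependent fluorescence was followed for 3 min, with 15-point titrations run in triplicate.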
Thyrotropin-releasing hormone receptor (Homo sapiens), sequence (P34981 whole entry, looked up): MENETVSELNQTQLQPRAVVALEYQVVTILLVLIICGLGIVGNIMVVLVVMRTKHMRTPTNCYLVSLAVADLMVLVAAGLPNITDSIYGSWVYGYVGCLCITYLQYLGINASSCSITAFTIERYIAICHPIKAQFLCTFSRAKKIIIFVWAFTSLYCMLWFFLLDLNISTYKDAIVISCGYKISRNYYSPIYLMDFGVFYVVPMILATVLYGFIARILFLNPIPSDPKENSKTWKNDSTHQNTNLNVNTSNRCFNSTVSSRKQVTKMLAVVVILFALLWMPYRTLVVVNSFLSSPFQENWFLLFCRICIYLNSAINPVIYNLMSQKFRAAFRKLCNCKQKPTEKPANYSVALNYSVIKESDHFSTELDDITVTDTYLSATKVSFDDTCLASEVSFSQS

For assay [12] the target is unchanged. Description: qHTS assay to identify small molecule agonists of the thyrotropin-releasing hormone receptor (TRHR) signaling pathway (AID 1346891; calls by dose curve; note: potency is the fitted concentration of half-maximal effect; for activation: series mostly up to about 58 µM). The gist of the method:
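Intracellular calcium rise, read as fluorescence every second for 3 min, served as the agonist signal in dye-loaded HEK293 cells expressing TRHR; each compound ran at 15 concentrations in triplicate.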

Assay [13] addresses Estrogen receptor (Homo sapiens) (UniProt P03372). As to the kind of experiment: qHTS assay to identify small molecule agonists of the estrogen receptor alpha (ER-alpha) signaling pathway in the presence of an antagonist (AID 1259383; calls by dose curve; note: nearly all actives have a fitted effect of over 15% in size; note: potency is the fitted concentration of half-maximal effect; for activation: top concentration of the series differs between compounds). The gist of the method: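 Agonist-mode confirmation run in the presence of 10.0nM (final) ICI-182,780 antagonist. The reporter was ERE-driven luciferase in VM7Luc4E2 cells, grown in charcoal-stripped serum. Cells were exposed to 15-concentration compound series for 22hr, then ONE-Glo luminescence was read.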

Assay [14] can be described thus: qHTS assay to identify small molecule antagonists of the TGF-beta/Smad signaling pathway - cell viability counter screen (AID 1346824). Note: nearly all actives have a fitted effect of over 50% in size. The gist of the method:
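SBE-bla HEK 293T cells, incubated overnight, then compound plus 0.25 ng/mL TGF-beta1 (stock added) for 5 hr at 37 C. Viability was read in the same wells by CellTiter-Glo luminescence after 30 min at room temperature.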

Assay [15] is described as follows: qHTS assay to identify small molecule antagonists of the sonic hedgehog signaling (Shh) pathway (AID 1259369; calls by dose curve; note: nearly all actives have a fitted effect of over 45% in size; note: potency is the fitted concentration of half-maximal effect). The gist of the method:
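Antagonist mode: compound added to 3T3 Gli1-Luc cells followed by conditioned-medium stimulation, 24 h at 37 C, 5% CO2. Inhibition taken as loss of Gli1-driven luciferase luminescence.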

The nature of assay [16]: qHTS assay to identify small molecule agonists or antagonists of the thyroid stimulating hormone receptor (TSHR) signaling pathway - wild type cell line counter screen (AID 1259384; calls by dose curve). The method, boiled down: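 Wild-type Hek293 cells, 800/well, 18 h at 37C, then compound with Ro20-1724 for 30 min RT. cAMP by HTRF (cAMP-d2/anti-cAMP cryptate), 1 h RT, fluorescence read. 15 concentrations, triplicates.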

Assay [17] has as its target Thyrotropin receptor (Homo sapiens) (UniProt P16473). Description: qHTS assay to identify small molecule antagonists of the thyroid stimulating hormone receptor (TSHR) signaling pathway (AID 1259385; calls by dose curve; note: nearly all actives have a fitted effect of over 20% in size). The method, boiled down:
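TSHR-HEK293 cells (800/well) plated 18 h, then compounds with Ro20-1724 and TSH at 1.5 ng/mL final, 30 min at room temperature. cAMP quantified by HTRF (cAMP-d2/anti-cAMP-cryptate, 1 h); 15 concentrations in triplicate.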

Several values for one entry are separate records, joined by “and”; a condition that tells them apart may be missing. Equal entries are not always repeated. Records with an inconclusive call do not appear. The source holds several records for some structures; these can differ, active in one and inactive in another. Activity calls are given as the source filed them. Unless noted, calls come from the whole dose curve; as a rule, active = well fitted curve in the direction sought with a large enough effect in the repeat runs; inconclusive = weak or mixed curves; inactive = no such curve, though single readings can be large; an effect the other way counts as inactive or inconclusive.
% is set by controls: 0 for no effect and ±100 for the full control effect.

Thyrotropin receptor (Homo sapiens), sequence (P16473 whole entry, looked up): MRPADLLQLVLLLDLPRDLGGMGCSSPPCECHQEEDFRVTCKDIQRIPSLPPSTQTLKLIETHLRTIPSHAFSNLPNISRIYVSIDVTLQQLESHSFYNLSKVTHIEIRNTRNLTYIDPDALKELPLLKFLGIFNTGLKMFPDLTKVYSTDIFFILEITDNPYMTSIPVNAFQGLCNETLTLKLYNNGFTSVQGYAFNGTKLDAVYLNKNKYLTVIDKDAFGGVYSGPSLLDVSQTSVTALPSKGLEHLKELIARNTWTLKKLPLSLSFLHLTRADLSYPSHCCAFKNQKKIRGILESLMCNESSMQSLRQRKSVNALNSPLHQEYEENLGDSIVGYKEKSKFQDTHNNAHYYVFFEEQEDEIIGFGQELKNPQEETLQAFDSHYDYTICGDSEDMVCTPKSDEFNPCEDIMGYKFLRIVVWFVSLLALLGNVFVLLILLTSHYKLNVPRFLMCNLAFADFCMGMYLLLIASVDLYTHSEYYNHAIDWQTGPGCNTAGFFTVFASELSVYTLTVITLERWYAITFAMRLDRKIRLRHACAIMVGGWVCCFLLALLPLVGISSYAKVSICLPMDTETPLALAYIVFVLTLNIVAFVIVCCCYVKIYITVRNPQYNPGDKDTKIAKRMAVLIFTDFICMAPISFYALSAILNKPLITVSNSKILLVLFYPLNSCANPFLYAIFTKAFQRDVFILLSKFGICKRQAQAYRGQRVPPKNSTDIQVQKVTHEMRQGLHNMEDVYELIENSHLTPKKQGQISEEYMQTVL
Estrogen receptor (Homo sapiens), sequence (P03372 whole entry, looked up): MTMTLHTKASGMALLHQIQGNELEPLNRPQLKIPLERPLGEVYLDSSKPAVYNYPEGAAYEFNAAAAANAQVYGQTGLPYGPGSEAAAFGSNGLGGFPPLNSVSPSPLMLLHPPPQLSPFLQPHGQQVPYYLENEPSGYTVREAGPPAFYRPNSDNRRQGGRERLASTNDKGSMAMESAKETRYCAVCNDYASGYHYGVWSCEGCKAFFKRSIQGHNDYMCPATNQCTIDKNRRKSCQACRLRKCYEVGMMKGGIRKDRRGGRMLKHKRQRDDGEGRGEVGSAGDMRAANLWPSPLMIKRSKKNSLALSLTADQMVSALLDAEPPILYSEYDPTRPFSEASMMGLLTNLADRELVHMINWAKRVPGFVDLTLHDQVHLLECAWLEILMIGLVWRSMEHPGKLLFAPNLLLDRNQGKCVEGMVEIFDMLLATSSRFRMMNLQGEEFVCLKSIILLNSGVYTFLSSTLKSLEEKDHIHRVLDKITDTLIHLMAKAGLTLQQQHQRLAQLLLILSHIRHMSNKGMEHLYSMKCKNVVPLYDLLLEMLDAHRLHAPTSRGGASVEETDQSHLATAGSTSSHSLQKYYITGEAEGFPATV
Progesterone receptor (Homo sapiens), sequence (P06401 whole entry, looked up): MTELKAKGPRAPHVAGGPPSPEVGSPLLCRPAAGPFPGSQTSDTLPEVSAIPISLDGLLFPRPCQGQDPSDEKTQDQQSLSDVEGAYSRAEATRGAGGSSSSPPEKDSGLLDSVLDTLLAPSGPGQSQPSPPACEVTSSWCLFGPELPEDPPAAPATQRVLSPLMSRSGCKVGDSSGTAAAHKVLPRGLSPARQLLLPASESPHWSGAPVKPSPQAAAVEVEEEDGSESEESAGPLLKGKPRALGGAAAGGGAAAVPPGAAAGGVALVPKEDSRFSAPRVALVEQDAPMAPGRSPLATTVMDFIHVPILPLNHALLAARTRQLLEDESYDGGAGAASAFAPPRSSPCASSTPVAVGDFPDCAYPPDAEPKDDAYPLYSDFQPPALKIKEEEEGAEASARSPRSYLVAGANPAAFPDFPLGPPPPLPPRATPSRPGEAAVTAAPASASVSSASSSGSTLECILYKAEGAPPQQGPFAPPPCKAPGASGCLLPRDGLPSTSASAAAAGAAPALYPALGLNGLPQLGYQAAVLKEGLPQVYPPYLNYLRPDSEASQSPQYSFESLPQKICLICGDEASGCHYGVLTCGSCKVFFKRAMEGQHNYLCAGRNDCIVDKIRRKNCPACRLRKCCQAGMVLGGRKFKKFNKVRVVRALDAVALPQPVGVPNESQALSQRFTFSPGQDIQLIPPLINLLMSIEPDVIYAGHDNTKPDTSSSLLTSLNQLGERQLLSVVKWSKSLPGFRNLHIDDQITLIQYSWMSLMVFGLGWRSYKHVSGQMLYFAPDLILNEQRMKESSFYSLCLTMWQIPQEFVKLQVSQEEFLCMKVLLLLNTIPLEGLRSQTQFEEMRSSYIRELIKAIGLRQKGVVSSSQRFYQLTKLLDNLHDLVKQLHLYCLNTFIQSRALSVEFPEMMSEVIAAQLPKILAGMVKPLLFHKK

In the case of `C=C[C@H]1CN2CC[C@H]1C[C@@H]2[C@@H](O)c1ccnc2ccc(OC)cc12`, the Potency entry in [1], in assay [2], in assay [3], in [4], in assay [5] and in [6] was “inactive” each time. Further, the Potency result in [7], in [8], in assay [9], in [11] and in assay [12] was “inactive” throughout. In assay [10], the call was inactive.

Turning to `Nc1cc(Cl)c(N)c(Cl)c1`, the Potency result in assay [1], in [2], in [3], in assay [13], in assay [5] and in [6] was “inactive” in each case. The Potency result in assay [7], in [8], in assay [14], in assay [9], in assay [11] and in assay [12] was “inactive” each time. For the same compound, the compound was classed as inactive in assay [10].

As to `C[C@]12CC[C@@H]3c4ccc(O)cc4CC[C@H]3[C@@H]1CC[C@@H]2O`, in assay [15], the Potency is 3.06 µM (active) and 5.45 µM (active). The Potency entry in assay [1], in [3], in assay [16], in assay [4], in [14] and in [9] was “inactive” in each case. Further, the Potency result in assay [11] and in [12] was “inactive” throughout. In assay [10], the compound was classed as inactive.

Take `O=C(O)c1ccc(O)cc1`: the Potency result in assay [15], in assay [1], in assay [2], in assay [3], in [16] and in assay [17] was “inactive” each time. Besides, the Potency result in [4], in assay [5], in assay [6], in [7], in assay [8] and in assay [14] was “inactive” throughout. Moreover, the Potency entry in assay [9], in [11] and in [12] was “inactive” in each case. Also, in assay [10], the result was inactive.

`C[N+](C)(C)CCO`: the Potency entry in assay [15], in assay [1], in assay [2], in assay [3], in assay [16] and in assay [17] was “inactive” each time. The Potency entry in assay [4], in assay [5], in assay [6], in [7], in [8] and in [14] was “inactive” throughout. Further, in [9], the Potency entry is “inactive”. Moreover, the compound was classed as inactive in assay [10].

As to `O=C1OC2(c3ccccc31)c1cc(I)c(O)c(I)c1Oc1c2cc(I)c(O)c1I`, the Potency result in assay [15] is “inactive and 8.73 µM (active) and 20.9 µM (active)”; in [1], 10.6 µM (active) [middle of 4 runs]; in [12] it was 19.7 µM (active) [middle of 4 runs]. Also, the Potency result in [2], in assay [3], in assay [5], in assay [6], in [7] and in [8] was “inactive” each time. Besides, the Potency entry in assay [14], in assay [9] and in assay [11] was “inactive” throughout. Also, in assay [10], the compound was called inactive.

As to `OC[C@@H](O)[C@@H](O[C@@H]1O[C@H](CO)[C@H](O)[C@H](O)[C@H]1O)[C@H](O)[C@@H](O)CO`, the Potency result in [15], in assay [1], in [2], in assay [3], in assay [13] and in [16] was “inactive” throughout. Moreover, the Potency entry in [17], in [7], in [8], in assay [14] and in [9] was “inactive” each time. In addition, the compound was called inactive in [10].

Consider `COc1ccc(-c2coc3cc(O)cc(O)c3c2=O)cc1`, for which the Potency is 17.4 µM (active) and inactive in assay [15]; 38.6 µM (active) in assay [2]; 21.9 µM (active) and 9.69 µM (active) in assay [13]; 6.11 µM (active) in assay [6]. The Potency entry in assay [1], in assay [3], in assay [16], in [17], in assay [5] and in assay [7] was “inactive” each time. For the same compound, the Potency result in assay [14], in [9], in assay [11] and in [12] was “inactive” throughout. For the same compound, the call in assay [10] was inactive.

The values above are taken from PubChem BioAssay (Tox21).
